# D1 antag – blocks dopamine activation of the human D1 receptor; P21728; HEK293 TREx D1 cells, calcium flux, dopamine EC80; stronger effect = lower value; activity change, negative = inhibition, % at 10 µM; 360,000 tested, 3.2% active; AID 504652; in the data active means activity change below about -30%
# Target sequence (P21728 whole entry, looked up): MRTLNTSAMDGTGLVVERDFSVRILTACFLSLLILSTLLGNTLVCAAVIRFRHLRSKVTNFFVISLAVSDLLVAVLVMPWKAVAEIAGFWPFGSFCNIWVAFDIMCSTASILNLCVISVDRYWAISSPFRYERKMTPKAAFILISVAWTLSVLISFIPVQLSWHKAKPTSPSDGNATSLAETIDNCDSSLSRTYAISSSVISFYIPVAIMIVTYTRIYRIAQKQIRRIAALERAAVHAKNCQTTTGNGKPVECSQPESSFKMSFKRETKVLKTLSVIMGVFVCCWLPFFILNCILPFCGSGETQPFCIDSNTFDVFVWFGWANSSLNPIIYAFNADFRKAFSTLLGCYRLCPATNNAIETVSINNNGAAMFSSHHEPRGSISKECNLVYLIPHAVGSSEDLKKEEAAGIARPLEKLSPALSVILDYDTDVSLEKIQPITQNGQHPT
#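 Tetracycline-induced HEK293 T-REx cells with force-coupled D1 receptor were loaded with a no-wash calcium dye. Compound was added after a 10 s baseline and read kinetically for 180 s; EC80 dopamine was then added and calcium flux followed another 180 s.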
# D1 ag – human D1 receptor agonism; P21728; HEK293 T-REx D1 cells, calcium flux, agonist mode; activation, % at 2 µM; 360,000 tested, 1% active
#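 Tetracycline-induced HEK293 TREx D1 cells, force-coupled to calcium signalling, were dye-loaded with a no-wash calcium kit. Compound was pin-added after a 10 s baseline. Fluorescence was read kinetically at 1 cycle/s for 180 s, with calcium rises flagged as agonism.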
# TRHR agonist – activates the human TRH receptor | P34981 | 360,000 tested, 0.18% active | activation, % at 2 µM | TRHR cells, calcium flux fluo-8, FDSS agonist mode
#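 TRHR-expressing cells, plated overnight in medium with 10% serum, were loaded with fluo-8 calcium dye at room temperature. After a 10 s baseline, library compound was pin-added and calcium release was recorded kinetically (ex 480/em 530) as agonist response.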
# TRHR PAM – allosterically enhances the human TRH receptor. enhancement, % at 2 µM. AID 493056. TRHR cells, fluo-8 calcium fluorescence, EC20 TRH enhancement. 360,000 tested, 0.66% active. P34981; in the data active means enhancement above about 30%
#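 TRHR-expressing cells loaded with fluo-8 calcium dye were read kinetically (ex 480/em 530) during compound addition, then stimulated with an EC20 of TRH (10 nM final). Enhancement of the Gq-mediated intracellular calcium response was scored.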
# D1 potentiator – enhances dopamine response at the human D1 receptor; P21728; HEK293 TREx D1 cells, calcium flux, dopamine EC20 potentiation; potentiation, % at 10 µM; 360,000 tested, 0.036% active; AID 504651; in the data active means potentiation above about 30%
# Hits are given with their value; 0 = inactive; - = not tested or not shown. This is a sample that favours compounds with a hit; in the whole collection about 4.6% have one here. Unless noted, no stated cut-off is given here; in the data, active means activation above about 30%; inactive means the rest.
SMILES,D1 antag,D1 ag,TRHR agonist,TRHR PAM,D1 potentiator
COc1ccccc1N1CCN(CCCNC(=O)c2cnn(-c3ccc(C)c(C)c3)c2C2CCN(C(=O)OC(C)(C)C)CC2)CC1,0,0,0,0,0
Cc1ccc(C(=O)CNc2nc3c(c(=O)[nH]c(=O)n3C)n2Cc2ccccc2)cc1,0,0,0,0,0
O=c1c2cc(NC(=S)NC3CCCC3)ccc2nc2n1CCCCC2,0,0,0,0,0
COC(=O)c1ccc(NC(=O)c2cccc(OC)c2)cc1,-52,0,0,0,0
O=C(COC(=O)/C=C/c1cccs1)Nc1ccc2ccccc2c1,-35,0,0,0,0
CN(CC(=O)Nc1ccccc1Cl)C(=O)Cn1cc(C(F)(F)F)ccc1=O,-33,0,0,0,0
N#Cc1ccccc1COC(=O)c1ccc2c(c1)OCO2,-42,0,0,0,0
CCCCCOc1ccc(C(C)(O)C(CN2CCOCC2)c2ccccc2)cc1 (stereo unspecified),0,0,0,0,0
Oc1[nH]c2ccc(Br)cc2c1N=Nc1ccc(F)cc1,0,56,0,0,0
S=c1nc(COc2ccccc2)[nH]c2ccccc12,0,0,0,0,0
COC(=O)c1c(C)n(-c2ccc(C)cc2)c2ccc(O)cc12,-61.7,0,0,0,0
CCOC(=O)N/N=C/C=C/c1ccccc1,0,0,0,0,0
COC(=O)C1CCN(C(=O)C2CCN(C(=O)[C@@H](NS(=O)(=O)c3ccc(C)cc3)C(C)C)CC2)CC1,0,0,0,0,0
CCNC(=O)c1c(NC(=O)Cc2coc3cc(C)ccc23)sc2c1CCCC2,0,0,0,0,0
Cc1ccccc1NS(=O)(=O)c1ccc(Br)s1,0,50,0,0,0
COc1ccc(C2NCCc3c2[nH]c2ccccc32)cc1CN1CCc2cc(OC)c(OC)cc2C1C (stereo unspecified),-54,36,0,0,0
CCn1c(=N)c(C(=O)NC2CCCCC2)cc2c(=O)n3cc(C)ccc3nc21,-30.7,0,0,0,0
Cc1ccc(C2C(C(=O)c3ccco3)=C(O)C(=O)N2c2ncccn2)cc1 (stereo unspecified),0,0,0,0,0
Cn1ncc(C(=O)Nc2ccc(OC(F)(F)F)cc2)c1-n1cccc1,0,0,0,0,0
CC(=O)NCC(=O)OCC(=O)Nc1ccc(C(C)=O)cc1,-31,0,0,0,0
COc1cccc(Cn2cccc(NC(=O)NC3CCCCC3)c2=O)c1,-31,0,0,0,0
COc1ccc(C(=O)Nc2ccccc2N2CCOCC2)cc1[N+](=O)[O-],-32,0,0,0,0
COc1cc(CNc2ccc3[nH]c(=O)[nH]c3c2)cc(Cl)c1OCC(=O)NC(C)(C)C,0,0,0,0,0
Cc1cc(CN(C)C(=O)CC2C(=O)NCCN2CC(c2ccccc2)c2ccccc2)on1 (stereo unspecified),0,0,0,0,0
CC(C)c1ccc(/C=N/NC(=O)CC(=O)NCc2ccccc2)cc1,0,0,0,0,0
SMILES,D1 antag,D1 ag,TRHR agonist,TRHR PAM,D1 potentiator
COc1ccc(C(=O)NCCN2CCOCC2)cc1S(=O)(=O)Nc1ccc(C)cc1,-35.9,0,0,0,0
O=C1C2CCCN2C(=O)N1CCCN1CCN(c2ccc([N+](=O)[O-])cc2)CC1 (stereo unspecified),0,0,0,0,0
Cc1cn(CC2COC(C)(C)O2)c(=O)[nH]c1=O (stereo unspecified),-30,0,0,0,0
COc1cc(/C=N\NC(=O)c2ccc(-c3ccccc3)cc2)cc(OC)c1O,-31,0,0,0,0
CC(C)C(NC(=O)c1ccccc1F)C(=O)NCc1ccccc1 (stereo unspecified),-57,0,0,0,0
O=C1COc2ccc(C(=O)COC(=O)CCSc3ccccc3)cc2N1,-31,0,0,0,0
O=C(Nc1ccc(F)cc1)C(Sc1nc2ccccc2[nH]1)c1ccccc1 (stereo unspecified),-42,0,0,0,0
Cc1ccc2nc(-c3c[nH]c4ccccc34)c(Nc3ccccc3C)n2c1,0,0,0,0,0
O=C(Nc1cccc(Cl)c1Cl)c1cc(S(=O)(=O)NCc2ccc3c(c2)OCO3)ccc1F,0,0,0,0,0
S=c1[nH]nc(-c2cccc(Cl)c2)n1/N=C/c1ccco1,0,0,0,0,0
N#Cc1ccc(-c2csc(NC(=O)c3ccc(S(=O)(=O)N4CCc5ccccc5C4)cc3)n2)cc1,0,0,0,0,0
COc1ccc2oc(=O)c(-c3nc(-c4cc(OC)c(OC)c(OC)c4)no3)cc2c1,0,0,0,31,0
C=CCn1c(=O)c2ccc(C(=O)NCc3ccccc3)cc2n(Cc2ccc(C)cc2)c1=O,-30,0,0,0,0
CCCCCCSc1ccc(-c2nc3ccc(C)cn3c2NCc2ccccc2)cc1,-36.2,0,0,0,0
O=C(O)Cc1cc(F)c(S(=O)(=O)N2CCN(S(=O)(=O)c3ccc4c(c3)OCCO4)CC2)cc1F,-42,0,0,0,0
O=c1c2oc3ccccc3c2n(Cc2cccc(Cl)c2)c(=O)n1Cc1ccco1,0,0,0,0,0
O=C(Cc1nc2ccccc2[nH]1)N/N=C/c1ccccc1,0,0,0,0,0
COc1cccc(CN2CCN(C(=O)c3ccc(-c4ccccc4)cc3)CC2)c1OC,-37,0,0,0,0
COc1cc(C(=O)N2CCN(C(=O)C3CC3)CC2)cc(OC)c1OC,-42,0,0,0,0
CN(CC(=O)NCC1CCCO1)S(=O)(=O)c1cc(Cl)ccc1Cl (stereo unspecified),0,0,0,0,0
COc1cc2[nH]c(=O)n(Cc3ccc(C(=O)NCc4ccccc4)cc3)c(=O)c2cc1OC,0,0,0,0,0
Cc1cccc(OCCSCc2nc3ccccc3[nH]2)c1,0,0,0,0,0
Clc1ccccc1Cn1nnc(-c2cccs2)n1,0,0,0,0,0

# High-throughput results: PubChem BioAssay, National Center for Advancing Translational Sciences (NCATS)
